Bioassay records as filed in PubChem BioAssay.
AHR activator – AHR activators, primary screen, cell-based, luminescence, luciferase reporter, human; AHR-responsive luciferase reporter cells; activation, % at 5 µM; AID 2796, 2010; 320,000 compounds, 2.5% hits; in the data active = activation above about 47%;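 note: 0% = vehicle wells and 100% = reference agonist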
A3A deaminase – APOBEC3A ssDNA deaminase inhibitors, primary screen, selectivity assay for APOBEC3G inhibitor project, biochemical, FAM/TAMRA oligo cleavage fluorescence; DNA dC->dU-editing enzyme APOBEC-3A (Homo sapiens), P31941; recombinant A3A, FAM/TAMRA ssDNA deamination fluorescence; inhibition, % at 20 µM; 330,000 compounds, 0.41% hits;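 active = at least 40% inhibition at 20 µM here, with at most 30% in a related deaminase screen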;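 note: plate controls were A3A with DMSO for no effect and wells lacking A3A enzyme for full effect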
NTR1 ag – agonists of human NTR1, primary screen, imaging, U2OS cells, beta-arrestin-GFP, high content. NTR1-U2OS beta-arrestin-GFP spot imaging, agonist mode. AID 493036, 2011. activation, % at 20 µM. 330,000 compounds, 0.17% hits. Neurotensin receptor type 1 (Homo sapiens), P30989;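 active = activation at or above 40% of the spot to cytoplasm intensity ratio, with at least 20 cells analyzed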;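 note: 0% = DMSO without peptide and 100% = 100 nM NTR1 peptide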
Target sequence (P30989 whole entry, looked up): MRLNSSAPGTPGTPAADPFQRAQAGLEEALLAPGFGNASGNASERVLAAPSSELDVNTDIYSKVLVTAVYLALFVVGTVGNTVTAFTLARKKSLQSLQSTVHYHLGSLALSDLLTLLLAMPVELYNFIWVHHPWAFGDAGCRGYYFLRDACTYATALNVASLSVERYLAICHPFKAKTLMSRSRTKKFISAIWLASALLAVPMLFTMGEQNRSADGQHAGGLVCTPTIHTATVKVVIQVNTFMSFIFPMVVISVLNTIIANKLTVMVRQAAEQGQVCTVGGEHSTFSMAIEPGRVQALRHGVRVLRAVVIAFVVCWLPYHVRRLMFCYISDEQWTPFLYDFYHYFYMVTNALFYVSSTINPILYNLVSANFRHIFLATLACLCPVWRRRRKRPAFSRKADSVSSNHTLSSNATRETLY
A3G deaminase – APOBEC3G DNA deaminase inhibitors, primary screen, biochemical, fluorescence, single-stranded DNA substrate, uHTS. DNA dC->dU-editing enzyme APOBEC-3G (Homo sapiens), Q9HC16. recombinant A3G, ssDNA deamination FAM/TAMRA fluorescence. inhibition, % at 20 µM. 330,000 compounds, 0.28% hits. AID 493012, 2011;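 active = inhibition of at least 40% at 20 µM, with no more than 30% in the related APOBEC3A deaminase screen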;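 note: plate controls were DMSO wells with A3G for no effect and wells lacking A3G enzyme for full effect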
NTR1 ag conf – NTR1 agonists, single-dose retest, confirmation, imaging, U2OS cells, beta-arrestin-GFP, single concentration; 480 compounds, 38% hits; shares compounds with NTR1 ag; NTR1-U2OS beta-arrestin-GFP translocation imaging; activation, % at 20 µM;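 active = mean activation at 20 µM of at least 40%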;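 note: 0% = DMSO without peptide and 100% = 100 nM NTR1 peptide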
* marks the source's active call; other numbers are inactive results; . = no result given. Sampled rows, rich in hits. Any-hit rate of the full collection: about 3.2%.

SMILES	AHR activator	A3A deaminase	NTR1 ag	A3G deaminase	NTR1 ag conf
O=C(CN1CCN(C(=O)c2ccc(-c3nc4ccccc4s3)o2)CC1)Nc1ccccc1Cl	.	-2	48*	-6	25
Cc1cc2c(N=NC(=O)C3CC3c3ccccc3)c(O)[nH]c2cc1Br (configuration not stated)	39	1	42*	2	26
O=C(NC1=NCCS1)c1cccc2ccccc12	8	1	1	-6	.
CCn1nnc2cc(C(=O)Nc3cc(Cl)ccc3C)ccc21	-4	-1	-1	-6	.
O=C(CSc1nc2c([nH]c3ccccc32)c(=O)n1-c1ccccc1)N1CCOCC1	7	-1	5	-8	.
Cc1ccc(Nc2ccc(C(=O)NC3CCCCC3)cn2)cc1	9	3	3	-2	.
O=C(COC(=O)C1CCN(S(=O)(=O)c2cccs2)CC1)NCc1ccc(F)cc1	1	6	-1	0	.
C=CCNC(=O)c1ccc2c(c1)N(CC)C(=O)c1ccccc1S2	10	0	-1	-2	.
CC(C)(C)OC(=O)NCCCCCNC(=O)c1[nH]cnc1C(=O)N[C@@H](Cc1ccccc1)C(=O)OC(C)(C)C	-2	3	47*	-4	23
COc1ccc(-c2csc(N3CCN(c4cc(C)nc5ccccc45)CC3)n2)cc1OC	7	1	44*	-11	42*
Nc1nc(Nc2ccccc2)nc(NC2CCCCC2)c1[N+](=O)[O-]	5	-1	87*	-1	33
OC(CNCC(c1ccc(Cl)cc1Cl)c1c[nH]c2ccccc12)c1ccccc1 (configuration not stated)	12	0	59*	-9	44*
Brc1ccc(-c2csc(N/N=C/c3ccco3)n2)cc1	1	-2	3	-6	.
CN(c1ccccc1)c1nc(N2CCCC2)nc(-n2ccnc2)n1	27	-1	8	-2	.
O=C(NC(=S)Nc1ccccc1N1CCCCC1)c1ccccc1	33	-5	12	-10	.
CCCn1cnc2cc(NC(=O)c3cccs3)ccc21	7	4	0	-3	.
COCCN(C(=S)Nc1ccc(C)cc1)C(C)c1cccnc1 (configuration not stated)	-1	-2	1	-8	.
c1ccc(CNc2c(-c3cccc(SC4CCCCC4)c3)nc3ccccn23)cc1	4	0	40*	-4	4
CC(C)CN(/C=N/c1sc2c(c1C#N)CCCCC2)CC(C)C	10	0	-2	-3	.
Cc1cc2ccccc2c(=O)n1CC(=O)Nc1ccc2c(c1)OCCO2	0	6	46*	3	-6
O=C(NC1CCN(C(=O)Nc2ccccc2Cl)CC1)c1cccc(F)c1	0	3	0	2	.
COc1c(C(=O)NNC(=O)c2ccccc2Cl)csc1Br	5	1	2	-4	.
Cc1ccc(-c2csc3ncnc(Sc4nnc(CN5CCCCCC5=O)o4)c23)cc1	-2	-1	49*	-5	56*
CCN(CC)C(=O)CSc1nc(-c2cccs2)cc(-c2cccs2)c1C#N	10	-3	0	25	.
Cc1cc(C)cc(OCC(O)CN2CCC(CN3C(=O)c4cccc5cccc(c45)C3=O)CC2)c1 (configuration not stated)	0	10	48*	-2	58*
SMILES	AHR activator	A3A deaminase	NTR1 ag	A3G deaminase	NTR1 ag conf
COc1ccc(-n2c(N)c(-c3nc4ccccc4n3C)sc2=S)cc1	23	-1	11	-5	.
O=C(/C=C\c1ccccc1OC(=O)c1ccccc1F)c1cc2ccccc2o1	59*	3	67*	-2	74*
O=C(COC(=O)Cn1cnc2ccccc21)Nc1cc(S(=O)(=O)N2CCOCC2)ccc1Cl	-2	3	-1	-2	.
O=C(c1ccc(CS(=O)Cc2ccccc2Cl)o1)N1CCN(c2ccccn2)CC1 (configuration not stated)	31	0	0	1	.
Cc1ccc2c(c1)[nH]c1c(N3CCN(Cc4ccccc4)CC3)ncnc12	26	-2	56*	-6	8
O=[N+]([O-])c1ccc(-c2nc(Nc3cccc(O)c3)c3ccccc3n2)cc1	34	-1	56*	-7	49*
Cc1ccc(S(=O)(=O)N(CC(=O)Nc2cccc(C(F)(F)F)c2)C(=O)N2CCN(C)CC2)cc1	-1	3	0	-3	.
Cc1[nH]c2ccccc2c1/C=N/Nc1ccccc1[N+](=O)[O-]	29	9	40*	1	10
Nc1nc(N)c(C=Nc2ccc(Br)cc2)c(Nc2ccc(Br)cc2)n1	99*	-3	59*	-6	32
CC(C)C(=O)N1CCN(c2ccc(NC(=O)c3ccc4c(c3)OCCO4)cc2Cl)CC1	0	-4	90*	-6	85*
COC(=O)Cn1c2nc3ccccc3nc2c2cccc(C)c21	.	-4	1	-8	.
Cc1ccc2c(c1)c1c(n2CC(O)CNC2CCCCC2)CCCC1 (configuration not stated)	3	-6	42*	-6	53*
O=C(Nc1nc(-c2ccccc2)cs1)c1ccc(N2CCOCC2)c([N+](=O)[O-])c1	-5	2	70*	1	37
COc1ccc(C(CCN2CCCCC2)c2c(OC)cc(OC)c3c(-c4ccccc4)cc(=O)oc23)cc1 (configuration not stated)	1	-4	42*	-5	41*
Cc1ccc(CSc2[nH]c(=O)ncc2C)cc1	0	-5	3	-7	.
COc1ccc(N2CCN(Cc3cc(=O)c(OCC(=O)NC4CCCC4)co3)CC2)cc1	-2	-2	-1	-10	.
CCOc1ccccc1NC(=O)Nc1cccc(NC(C)=O)c1	18	3	1	-6	.
C[C@@H]1CC=C[C@H]2[C@H]1C(=O)N(Cc1ccccc1)[C@H]2c1ccc2ccccc2c1Br	.	-3	43*	-7	18
Oc1ccc(/C=N/Nc2cccc3cccnc23)c(O)c1	17	3	13	-3	.
COc1ccc(O)c(/C=N/Nc2nc3ccccc3[nH]2)c1	24	-2	2	-6	.
